Assay outcomes: PubChem, several laboratories
Mdm2-MdmX inh: human Mdm2/MdmX binding inhibition; SaOS-2 split-luciferase Mdm2/MdmX complementation, luminescence; AID 485346; inhibition, % at 8 µM; O15151+Q00987; 330,000 compounds, 3% hits;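 active = inhibition of at least 50% at 8 µM in the primary screen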
Target sequence (O15151 whole entry, looked up): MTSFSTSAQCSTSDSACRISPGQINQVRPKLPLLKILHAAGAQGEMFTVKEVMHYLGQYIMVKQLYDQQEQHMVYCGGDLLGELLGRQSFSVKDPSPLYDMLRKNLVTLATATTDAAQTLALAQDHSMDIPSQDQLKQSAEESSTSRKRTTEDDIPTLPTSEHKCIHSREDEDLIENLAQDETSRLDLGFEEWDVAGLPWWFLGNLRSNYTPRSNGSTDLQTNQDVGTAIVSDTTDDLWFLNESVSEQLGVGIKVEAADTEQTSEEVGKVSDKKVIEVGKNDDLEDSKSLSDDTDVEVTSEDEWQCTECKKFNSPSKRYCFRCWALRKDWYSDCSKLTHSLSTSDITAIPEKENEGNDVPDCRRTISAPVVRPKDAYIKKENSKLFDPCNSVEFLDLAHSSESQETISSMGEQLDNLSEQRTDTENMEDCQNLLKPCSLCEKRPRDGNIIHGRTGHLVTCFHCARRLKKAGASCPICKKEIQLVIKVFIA
Target sequence (Q00987 whole entry, looked up): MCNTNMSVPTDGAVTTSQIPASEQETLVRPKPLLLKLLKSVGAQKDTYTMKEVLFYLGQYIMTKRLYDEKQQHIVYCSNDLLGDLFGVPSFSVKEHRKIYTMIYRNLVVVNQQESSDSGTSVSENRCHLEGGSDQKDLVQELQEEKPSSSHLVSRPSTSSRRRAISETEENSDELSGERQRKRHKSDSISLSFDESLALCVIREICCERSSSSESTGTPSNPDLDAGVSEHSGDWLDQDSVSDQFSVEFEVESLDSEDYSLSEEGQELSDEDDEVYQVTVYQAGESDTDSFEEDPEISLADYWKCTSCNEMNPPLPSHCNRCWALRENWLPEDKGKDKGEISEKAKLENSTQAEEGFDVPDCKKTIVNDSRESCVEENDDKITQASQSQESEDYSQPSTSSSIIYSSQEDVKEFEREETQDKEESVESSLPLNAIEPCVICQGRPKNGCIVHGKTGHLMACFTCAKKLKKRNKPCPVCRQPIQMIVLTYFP
Shn3 3UTR inh: Schnurri-3 reporter inhibition in Clone20 osteoblasts. 360,000 compounds, 0.52% hits. inhibition, % at 12.5 µM. Clone20 osteoblast Shn3 3'UTR firefly luciferase, 24 h;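 active = mean inhibition of at least 75% with every replicate also reaching 75%; inconclusive = mean inhibition at least 75% but some replicate below; inactive = mean inhibition below 75%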;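 also: 0% = median of neutral control wells and 100% = pilot-screen positive control compound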
PAX8 reporter: inhibitors of PAX8 transcriptional activity in RMG-I cells. 360,000 compounds, 1.2% hits. RMG-I TPO-luciferase reporter, SteadyGlo, 24 h. AID 652154. inhibition, % at 12.6 µM;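 active = mean replicate inhibition at least 60% with every replicate also reaching 60%; inconclusive = only one of the two criteria is met; inactive = mean below 60% and not all replicates reaching 60%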;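 also: luciferase light reporting Pax8 driven TPO promoter activity; plate controls were median of neutral control wells for no effect and mitoxantrone controls for full effect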
CSC inhib: cancer stem cell inhibition; cancer stem cell-like cells viability, luminescence; inhibition, % at 7.5 µM; 300,000 compounds, 1.1% hits; AID 2717; in the data active = inhibition above about 75%; inconclusive = no clear call, values can overlap the other calls; tested in HMLE shEcad cells
Beta cell apopt: blocks beta cell apoptosis. INS-1E cytokine-induced death, ATP luminescence, 48 h; percent of positive-control rescue, neutral wells zero. protection from apoptosis, % (no concentration beside the values). 300,000 compounds, 0.8% hits;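 active = Every replicate reaches about 75%, or at least half do and their mean reaches it too, limit read from the data; inconclusive = At least half of replicates reach the limit but their mean does not; inactive = Under half of replicates reach the limit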;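 also: 0% = cytokine-treated negative control wells and 100% = positive control rescue; higher means more ATP so stronger rescue from cytokine killing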
Gli-Sufu block: blocks Gli-Sufu signaling in a luciferase reporter; Sufu-KO-LIGHT fibroblasts, Gli luciferase reporter luminescence; inhibition, % at 5 µM; 340,000 compounds, 0.74% hits;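 active = inhibition above about 55%, limit read from the data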;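 also: 0% = DMSO-treated cells and 100% = wells with medium but no cells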
An asterisk follows results filed as active. Rows were chosen to be rich in hits. Some 4% of all compounds tested hit in one or more screens of this group.

`NS(=O)(=O)c1ccc(N2N=C(c3ccccc3)CC2c2cccc(F)c2)cc1` (stereo not drawn) gave Shn3 3UTR inh 26.8, PAX8 reporter 31.6, CSC inhib 22.9, Beta cell apopt 7.1 and Gli-Sufu block 10.4.
For CC(=O)N1[C@@H]2c3ccc(-c4ccc(F)cc4)c(=O)n3C[C@@H]2[C@@H](CO)[C@@H]1C(=O)N(C)C the results were PAX8 reporter 2.7.
For CN(C[C@H]1N[C@@H](CO)[C@@H]1c1ccc(C2=CCCC2)cc1)C(=O)c1ccncc1 the results were PAX8 reporter 80.7*.
For O=C1NC(=S)SC1=Cc1ccccc1Cl the results were Shn3 3UTR inh 1.2, PAX8 reporter -27.8 and Gli-Sufu block 6.1.
`O=C(c1cc(COc2ccc3ncccc3c2)on1)N1CCCCCC1` gave Mdm2-MdmX inh -7.7, Shn3 3UTR inh 84.2, PAX8 reporter -19.4, CSC inhib 14.9, Beta cell apopt 90.7* and Gli-Sufu block 48.2.
For Cc1ccc(S(=O)(=O)CC(CN2CCCCC2)N2CCCCC2)cc1 (stereo not drawn) the results were Shn3 3UTR inh -15.5, PAX8 reporter 90.4* and Gli-Sufu block 36.1.
`CCn1c(NCc2ccco2)nc2c1c(=O)n(C)c(=O)n2C` gave Mdm2-MdmX inh 9.8, Shn3 3UTR inh -18.8, CSC inhib 0.2, Beta cell apopt 3.5 and Gli-Sufu block 8.4.
For CC(C)NC(=O)Nc1ccc2c(c1)C(=O)N(C)[C@H]1CC[C@@H](CC(=O)NCC3CCCCC3)O[C@H]1CO2 the results were PAX8 reporter -7.0.
`CCc1ccccc1NC(=O)C1CCCN1S(=O)(=O)c1ccc(-c2ccc(=O)[nH]n2)s1` (stereo not drawn) gave Mdm2-MdmX inh 23.3, Shn3 3UTR inh 10.6, PAX8 reporter 12.5, CSC inhib 10.9, Beta cell apopt 2.6 and Gli-Sufu block 44.4.
For COc1ccc(OC)c(/C=N/n2c(COc3ccccc3)n[nH]c2=S)c1 the results were Mdm2-MdmX inh -10.3, Shn3 3UTR inh -2.4, PAX8 reporter 7.5, CSC inhib -9.5, Beta cell apopt 7.2 and Gli-Sufu block -1.5.
For C[C@H](CO)N1C[C@H](C)[C@@H](CN(C)C(=O)CCCN(C)C)OCCCC[C@H](C)Oc2ccc(NC(=O)c3ccccc3)cc2C1=O the results were PAX8 reporter -14.0.
`C[C@@H]1CN([C@@H](C)CO)C(=O)c2cc(NC(=O)Nc3ccc(C(F)(F)F)cc3)ccc2O[C@H]1CN(C)Cc1ccc(C(F)(F)F)cc1` gave PAX8 reporter 70.1*.
Screening C[C@@H]1CCCCO[C@@H](CN(C)CC2CCCCC2)[C@H](C)CN([C@H](C)CO)C(=O)c2cc(NC(=O)Cc3ccccc3)ccc2O1 returned PAX8 reporter -18.5.
Screening O=C(C[C@H]1C=C[C@H](NC(=O)NC2CCCCC2)[C@@H](CO)O1)NCc1ccccc1 returned PAX8 reporter -1.4.
For c1ccc(CSc2nnc(Cc3ccccn3)o2)cc1 the results were Mdm2-MdmX inh 3.4, Shn3 3UTR inh -24.0, PAX8 reporter 65.0*, CSC inhib -9.4, Beta cell apopt -4.9 and Gli-Sufu block -11.2.
`O=C(C[C@@H]1C[C@@H]2c3cc(NS(=O)(=O)c4ccc(F)cc4)ccc3O[C@@H]2[C@H](CO)O1)NCc1ccccc1` gave PAX8 reporter 15.5.
`CCN(CC(=O)Nc1c(F)cccc1F)C(=O)c1cc([N+](=O)[O-])ccc1N1CCCCC1` gave Mdm2-MdmX inh -0.9, Shn3 3UTR inh 5.0, PAX8 reporter 79.6*, CSC inhib -1.1 and Gli-Sufu block 16.6.
For COc1ccc(-c2cccc([C@H]3[C@@H]4C=CCC[C@@]4(C)C(=O)N3Cc3ccccc3)c2)cc1 the results were Mdm2-MdmX inh 21.9, Shn3 3UTR inh 8.5, PAX8 reporter 20.7, CSC inhib 82.0*, Beta cell apopt -18.4 and Gli-Sufu block 5.7.
For CN1/C(=C\C(=O)Nc2ccc(Cl)cc2)C(C)(C)c2ccccc21 the results were Mdm2-MdmX inh 9.3, Shn3 3UTR inh 8.2, PAX8 reporter 9.5, CSC inhib 61.2, Beta cell apopt -2.4 and Gli-Sufu block -8.5.
Screening Cc1ccc(S(=O)(=O)Nc2ccc3c(c2)C(=O)N([C@H](C)CO)C[C@H](C)[C@H](CN(C)Cc2ccc(C(=O)O)cc2)OCCCC[C@@H](C)O3)cc1 returned PAX8 reporter -15.5.
`O=C(Nc1ccc(C(F)(F)F)cc1)N1C[C@@H]2N[C@H](C1)C2c1ccc(-c2ccccc2)cc1` (stereo partly drawn) gave PAX8 reporter 107.7*.
CCN1/C(=C/c2ccc3cc(C)ccc3[n+]2C)Sc2ccc3sccc3c21 was read as Shn3 3UTR inh 91.2*, PAX8 reporter 100.1* and Gli-Sufu block 86.3*.
COc1ccc(CN(C)C[C@@H]2OCCCC[C@@H](C)Oc3ccc(NC(=O)Nc4ccc(F)cc4)cc3C(=O)N([C@H](C)CO)C[C@H]2C)cc1 was read as PAX8 reporter 72.9*.
CC(C)(C)N(Cc1ccccc1)C(=O)c1cc2ccccc2o1 was read as Mdm2-MdmX inh 5.4, Shn3 3UTR inh 2.4, PAX8 reporter -16.5, CSC inhib 78.2*, Beta cell apopt -0.4 and Gli-Sufu block 11.2.
Screening C[C@@H]1CCCCO[C@@H](CN(C)Cc2ccc(C(F)(F)F)cc2)[C@H](C)CN([C@@H](C)CO)C(=O)c2cc(NS(=O)(=O)c3ccc(Cl)cc3)ccc2O1 returned PAX8 reporter 102.6*.
Screening C[C@@H]1CCCCO[C@H](CN(C)C(=O)Cc2ccccc2)[C@H](C)CN([C@H](C)CO)C(=O)c2cc(NC(=O)c3ccncc3)ccc2O1 returned PAX8 reporter 42.1.
Cc1ccc(S(=O)(=O)n2cccc2/C=C/[N+](=O)[O-])cc1 was read as Shn3 3UTR inh 94.5* and PAX8 reporter 8.1.
CCOC(=O)c1[nH]cnc1N=Nc1c(O)ccc2ccccc12 was read as Shn3 3UTR inh 79.8, PAX8 reporter 22.7, CSC inhib 72.3, Beta cell apopt 97.0* and Gli-Sufu block 57.3*.
Nn1cnnc1N/N=C\c1ccc(-c2ccccc2[N+](=O)[O-])o1 was read as Shn3 3UTR inh -24.5, PAX8 reporter 92.5* and Gli-Sufu block 5.1.
COC1OC(COCc2ccccc2)C2OC(C)(C)OC2C1O (stereo not drawn) was read as PAX8 reporter 104.0*.
